# MazEF act: activators of E. coli MazEF toxin-antitoxin RNase, primary screen, biochemical, fluorescence, uHTS. Endoribonuclease toxin MazF (Escherichia coli (strain K12)), P0AE70. FAM/BHQ RNA-DNA oligo cleavage fluorescence, 5 h. 0.32% of 350,000 active. activation, % at 20 µM. AID 504720, 2011; in the data active = activation above about 50%
# Target sequence (P0AE70 whole entry, looked up): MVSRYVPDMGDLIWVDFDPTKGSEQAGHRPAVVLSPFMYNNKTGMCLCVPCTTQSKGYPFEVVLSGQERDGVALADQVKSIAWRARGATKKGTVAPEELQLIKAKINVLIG
# GDH-TPI inh: GDH-TPI coupling enzyme inhibitors, primary screen, artefact control for M. tuberculosis FBA inhibitor project, biochemical, absorbance, full deck; AID 588335, 2011; inhibition, % at 4.8 µM; 1.2% of 360,000 active; GDH-TPI coupled enzyme counterscreen, NADH absorbance;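 also: 0% = DMSO wells and 100% = wells lacking the enzyme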
# CCHF vOTU inh: CCHFV vOTU protease inhibitors, primary screen, biochemical, Pep-AMC substrate, fluorescence. Crimean-Congo hemorrhagic fever virus L polyprotein viral ovarian tumor (vOTU) protease …. inhibition, % at 11.5 µM. 0.55% of 370,000 active; also: 0% = vehicle wells with enzyme and 100% = no enzyme wells
# FBA Mtb inh: Mtb FBA enzyme inhibitors, primary screen, biochemical, fluorescence, strain H37Rv | Fructose-bisphosphate aldolase (Mycobacterium tuberculosis (strain ATCC 25618 / H37Rv)), … | purified M. tuberculosis FBA, fluorescence read-out | inhibition, % at 1 µM | 2.3% of 360,000 active; in the data active = inhibition above about 27%;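 also: 0% = vehicle and 100% = reference inhibitor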
# Target sequence (P9WQA3 whole entry, looked up): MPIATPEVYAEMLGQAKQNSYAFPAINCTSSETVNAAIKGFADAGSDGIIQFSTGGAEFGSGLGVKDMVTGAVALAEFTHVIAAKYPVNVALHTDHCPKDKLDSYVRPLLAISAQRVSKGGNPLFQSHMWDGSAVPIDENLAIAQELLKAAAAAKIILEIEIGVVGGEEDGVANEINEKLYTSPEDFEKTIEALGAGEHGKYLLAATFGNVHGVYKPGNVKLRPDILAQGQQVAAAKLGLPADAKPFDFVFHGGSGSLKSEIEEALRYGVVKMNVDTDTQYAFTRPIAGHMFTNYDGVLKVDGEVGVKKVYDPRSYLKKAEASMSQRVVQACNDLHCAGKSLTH
# Mtb bLac sens: beta-lactam sensitization of Mtb H37Rv, H37Rv; M. tuberculosis H37Rv growth with meropenem, percent inhibition; inhibition, % at 25 µM; 0.27% of 330,000 active; call rule not given here;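 also: growth measured after seven days incubation then overnight dye step; 0% = bacteria only wells and 100% = bacteria with antibiotic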
# * hit, by the source's call; u = inconclusive; x = no result given; + = active, no number. An excerpt weighted towards active compounds, which were near 4% of everything screened. Rule as the data show it, unless noted: active = inhibition above about 30%; inactive = the rest.
SMILES,MazEF act,GDH-TPI inh,CCHF vOTU inh,FBA Mtb inh,Mtb bLac sens
O=C(NCC1CCCO1)c1ccc2c(c1)N(Cc1ccccc1)C(=O)CS2 (centres undefined),9.1,2.2,-13.4,-3.0,5.6
CC(=O)Nc1ccc(N=Nc2ccccc2)cc1[N+](=O)[O-],3.6,31.0*,5.8,0.2,x
CCC(=O)NC(=S)Nc1ccc(-c2nc3ccc(C)cc3s2)cc1,-2.3,-7.4,-4.2,-1.4,17.0
Nc1nc2ccc(Cl)cc2[nH]1,1.7,-5.6,-8.0,-0.5,x
O=C(O)c1cccc(N2C(=O)c3ccc4c5c(ccc(c35)C2=O)C(=O)N(c2cccc(C(=O)O)c2)C4=O)c1,1.7,38.3*,5.2,-3.1,-6.7
O=C(CCCn1c(SCc2cc(=O)n3ccccc3n2)nc2ccccc2c1=O)NCC1CCCO1 (centres undefined),-1.8,32.9*,11.0,6.4,0.9
Cc1ccc(C(=O)CSc2nc3ccc(C(=O)NCCN4CCCCC4)cc3c(=O)[nH]2)cc1,1.5,0.9,-5.4,-0.5,-10.4
COc1ccc(-c2[nH]c(-c3ccc(C(=O)O)cc3)nc2-c2ccccc2)cc1,1.0,11.1,-203.8,+,0.3
COc1ccc(Cl)cc1NC(=O)CCn1cnc2ccccc2c1=O,-3.1,-3.9,3.0,49.3*,-0.6
CN(C)CCCNC(=O)/C(=C\C=C\c1ccccc1)NC(=O)c1ccc([N+](=O)[O-])cc1,14.6,33.7*,0.2,-2.1,4.2
COC(=O)Cc1c(C)c2ccc(OC(=O)c3ccco3)cc2oc1=O,2.8,16.6,-186.6,+,57.1
O=C(O)CCCC[n+]1ccccc1,x,x,-0.9,x,x
Cc1ccc(C(O)c2nc3ccccc3n2C(C)C)cc1 (centres undefined),9.0,-10.7,7.0,-0.6,-2.2
COC(=O)[C@H](C(C)C)N1Cc2nnn(Cc3ccccc3)c2C=CS1(=O)=O,x,x,1.6,x,x
Cc1oc2cc3oc(=O)c(CC(=O)NCCC(=O)O)c(C)c3cc2c1C,-4.4,18.0,-19.0,8.1,x
COc1ccc(/C=C2\CC3(OC(=O)c4ccccc4)CCCN2C3)cc1 (centres undefined),x,x,11.2,x,x
COc1ccc(Cn2nnnc2C(c2cc3ccc(OC)cc3[nH]c2=O)N2CCCCCC2)cc1 (centres undefined),-6.4,34.0*,-8.5,9.7,-15.4
CC(C)CN1C(=O)C[C@]2(C(=O)N(C)c3ccc(NS(=O)(=O)C4CC4)cc32)C1c1ccccc1 (some centres undefined),x,x,11.6,x,x
COc1c(Cl)c(=O)oc2ccc(Cl)cc12,1.8,15.0,-4.4,8.5,x
Cc1ccccc1N=Nc1c(N)[nH]n(-c2ccccc2)c1=O,x,x,6.4,x,x
COC(=O)c1nc2nc(-c3cccs3)cc(C(F)(F)F)n2n1,0.5,18.2,-129.2,+,2.6
COC(=O)C1CN(C2CCCC2)CCS(=O)(=O)N1Cc1ccc(F)cc1 (centres undefined),x,x,-4.6,x,x
C[C@@H](CO)N(Cc1cn(Cc2ccccc2)nn1)S(=O)(=O)c1ccccc1Br,x,x,1.4,x,x
Cc1cc(=O)oc2cc(OCC(=O)OCC(=O)Nc3ccc(C(N)=O)cc3)ccc12,0.3,2.5,-17.7,22.5,-4.8
CCOC(=O)c1c(N)n(CCCOC(=O)c2ccco2)c2nc3ccccc3nc12,1.3,9.2,-193.5,+,4.9
SMILES,MazEF act,GDH-TPI inh,CCHF vOTU inh,FBA Mtb inh,Mtb bLac sens
Cc1c(CC(=O)NC(C)C)c(=O)oc2cc3c(cc12)CCC(C)(C)O3,7.4,22.4,-172.0,+,-0.5
Cc1ccc2nc(-c3ccc(NS(=O)(=O)c4ccccc4)cc3)sc2c1,7.7,12.1,-36.3,+,-8.3
N=C(N)c1ccc(Cl)cc1,-2.9,4.4,-14.9,0.4,4.0
CC(C#N)Sc1ncnc2sc3c(c12)CCC3 (centres undefined),-1.0,-6.5,-1.7,-2.3,2.3
COCCCn1c(=N)c(C(=O)NCC2CCCO2)cc2c(=O)n3ccccc3nc21 (centres undefined),7.1,14.3,-147.7,+,-4.2
O=C(N/C(=C/c1ccc(Br)cc1)c1nc2ccccc2[nH]1)c1ccco1,6.6,31.8*,7.7,4.8,6.7
O=[N+]([O-])c1cccc(-c2ccc(C(=S)N3CCOCC3)o2)c1,-1.7,40.9*,12.7,-4.9,6.1
CCOC(=O)c1cc2c(=O)n3ccccc3nc2n(CCCOC)c1=NC(=O)C(C)(C)C,-0.8,16.4,-152.3,+,4.4
CCC1(C)Cc2ccccc2-c2nc(NCCO)[nH]c(=O)c21 (centres undefined),4.0,16.3,-129.5,170.6*,-9.3
COc1ccc(-n2c(COc3ccc(C)cc3)nnc2SCC(=O)c2ccc(-c3ccccc3)cc2)cc1,x,x,15.5,x,x
COC(=O)Cc1c(C)c2ccc(OCC(=O)N(C)C3CCS(=O)(=O)C3)cc2oc1=O (centres undefined),-4.5,16.9,-54.5,114.4*,-5.7
Cn1cc(Cl)c(C(=O)N/N=C/c2ccc3c4c(cccc24)CC3)n1,67.6*,35.9*,x,29.6*,-7.4
CCOC(=O)c1ccc2nc(NC(=O)c3cccs3)sc2c1,1.8,37.8*,18.9,25.2,84.2
NC(=O)c1ccc(-n2nnnc2SCC(=O)Nc2ccccc2F)cc1,98.0*,7.8,-10.6,5.1,4.9
OC(c1ccccc1)(c1ccccc1)C1CCN(CCCOc2ccc(C(F)(F)F)cc2)CC1,x,x,24.0,x,x
Cc1ccc(NC(=S)N/N=C/c2ccc(OCCC(C)C)cc2)c(C)c1,-1.3,35.9*,17.2,2.8,15.4
COc1ccc(OC)c(C=NNC(=O)NN=Cc2cc(OC)ccc2OC)c1,27.4,27.4,-21.8,11.0,x
C=C(C)c1cccc(C(C)(C)NC(=O)N2CCCCC2CC)c1 (centres undefined),7.8,4.9,5.8,179.9*,1.2
C=CCN1C(=O)/C(=C2/Sc3ccccc3N2CC)SC1=S,161.8*,13.9,-3.3,-3.7,1.6
CC(C)c1nc2cc(C(=O)N3CCN(c4cnccn4)CC3)ccc2o1,5.4,2.7,4.2,1.4,u
O=C(NN1C(=O)c2ccccc2NC12CCCCC2)c1ccccc1,1.2,-5.4,-26.6,5.6,12.3
C[C@H]1[C@@H](C(=O)N2CCCC2)Cc2nc3ccccc3nc2C[C@@H]1c1ccccc1,x,x,0.1,x,x
O=C(CN1CCN(Cc2ccccc2Cl)CC1)N/N=C\c1ccccc1F,x,x,3.2,x,x
CC(=O)c1ccc(NC(=O)/C(=C\c2cccs2)NC(=O)c2ccco2)cc1,0.5,33.0*,13.6,-4.9,-5.7
O=C(N/N=C\c1ccc(COc2ccc([N+](=O)[O-])cc2)o1)c1ccc(Cl)cc1,7.3,41.8*,5.6,-0.4,91.1
CCOc1ccc(-n2c(SCC(N)=O)nc3sc4c(c3c2=O)CCN(C)C4)cc1,0.8,32.0*,9.2,3.6,-5.2
COC(=O)C[C@H]1CC[C@H]2[C@H](COc3ccc(NS(=O)(=O)c4cccc(OC)c4)cc3C(=O)N2C)O1,x,x,-6.2,x,x
COCCNC(=O)Cc1c(C)c2cc3c(cc2oc1=O)OC(C)(C)CC3,5.8,15.8,-159.1,164.9*,-5.2
CC(=O)c1cccc(CN2CCC(CO)(CCOc3ccccc3)CC2)c1,6.5,-1.4,-1.1,0.3,4.3

# Screening data deposited in PubChem BioAssay by several laboratories.
